# Source: PubChem BioAssay (The Scripps Research Institute Molecular Screening Center)
# Hits are enriched below; roughly 4.1% of the tested compounds scored in any of these assays.
# hgDAF12 agonist: activates the H. glycines DAF-12 receptor ligand-binding domain; activation, % at 6.8 µM; HEK293 GAL4-hgDAF12 UAS-luciferase reporter, agonist luminescence; normalized to butyrate control; 1.8% of 370,000 active; AID 687014;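 active means activation above a cutoff set at the mean of all screened compounds plus 3 SD, cut at about 10% in these data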;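 further: 0% = DMSO wells and 100% = sodium butyrate wells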
# hcDAF-12 act: H. contortus DAF-12 activation, primary screen; HEK293 hcDAF-12 lit1-tk-luc reporter, luminescence; 0% DMSO, 100% Δ7-dafachronic acid; 1.4% of 370,000 active; activation, % at 6.8 µM;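 active means activation above the mean of all tested compounds plus 3 SD, cut at about 5.5% in these data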;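 further: 100% = response to 3 µM Δ7-dafachronic acid high control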
# DAX1 inh-1: inhibitors of human orphan nuclear receptor DAX1 (NR0B1); P51843; HEK293 Gal4-DAX1 luciferase reporter, luminescence; inhibition, % at 6.75 µM; 0.99% of 340,000 active;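 active means inhibition above the mean over all tested compounds plus 3 SD, cut at about 4.2% in these data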;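 further: 0% = DAX1-transfected cells with DMSO and 100% = empty-vector control cells with DMSO; inhibition shows as a rise in luminescence from relieved DAX1 repression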
# Target sequence (P51843 207-470 limits assumed): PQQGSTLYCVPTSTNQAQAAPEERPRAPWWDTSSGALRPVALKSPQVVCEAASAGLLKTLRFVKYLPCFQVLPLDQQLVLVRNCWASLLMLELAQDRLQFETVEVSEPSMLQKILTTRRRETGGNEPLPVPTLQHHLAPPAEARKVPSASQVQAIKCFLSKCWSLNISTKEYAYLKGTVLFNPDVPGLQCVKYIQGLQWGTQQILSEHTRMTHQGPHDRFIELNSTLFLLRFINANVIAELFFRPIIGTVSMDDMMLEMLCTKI
# DAX1 inh-2: inhibitors of DAX1 repression of SF-1 activated StAR promoter; HEK293T StAR-luciferase reporter, SF-1/DAX-1 repression relief; 1.1% of 370,000 active; inhibition, % at 6.8 µM;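 active means inhibition above the mean over all tested compounds plus 3 SD, cut at about 3.6% in these data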;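 further: 0% = DAX-1 cells with DMSO and 100% = cells lacking DAX-1 with DMSO; higher inhibition means more luminescence from relief of DAX-1 repression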
# ssDAF-12 act: S. stercoralis DAF-12 activation, primary screen | AID 652126 | 1% of 370,000 active | activation, % at 6.8 µM | HEK293 ssDAF-12/GRIP1 lit1-tk-luc reporter, luminescence; % of 3 µM dafachronic acid response;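 active means activation above the mean over all tested compounds plus 3 SD, cut at about 0.9% in these data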;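 further: 0% = DMSO-only wells and 100% = 3 µM delta7-dafachronic acid wells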
# An asterisk follows results filed as active; x = no result shown.
SMILES,hgDAF12 agonist,hcDAF-12 act,DAX1 inh-1,DAX1 inh-2,ssDAF-12 act
O=C(CN1CCOCCOCCOCC1)Nc1ccccc1,4,-3,1,0,-2
CCCN(CCC)CCCNC(=O)c1cc2c(=O)n(C)c3ccccc3c2n1C,0,2,7.8*,5.0*,0
O=C(C[n+]1ccc(/C=N/O)cc1)NC1CCCCC1,-1,2,0,0,-2
CN(C(=O)c1cc2sccc2n1C)C1CCCCC1,12*,3,1,1,-1
Cc1occc1-c1nc(-c2ccncc2)no1,7,-1,0,0,-1
CN1CCN(NC(=O)CN2C(=O)S/C(=C\c3c(Cl)cccc3Cl)C2=O)CC1,-1,0,5.2*,-1,-1
O=C(N/N=C/c1ccc2c(c1)OCO2)c1ccc2c(c1)OCO2,5,4,1,4.0*,0
N#C/C(=C(/O)CSc1ncn[nH]1)c1nc2ccccc2[nH]1,0,6.5*,0,1,0
c1csc(-c2noc(COc3ccc4c(c3)CCCC4)n2)c1,12*,3,4,4.0*,0
O=C(O)c1ccc(-n2ncc3c2/C(=C\c2cccc([N+](=O)[O-])c2)CC3)cc1,3,1,2,0,-1
O=C(Nc1ccc2c(c1)OCCO2)C(c1ccnc2ccccc12)n1c(=O)c(-c2ccco2)nc2ccccc21 (stereo not drawn),7,5,x,3,1.5*
c1ccc(CCNc2nc3ccccc3n3nnnc23)cc1,2,1,1,0,-1
Cc1cc(C)cc(-n2c(C)cc(C(=O)CSc3nnnn3C)c2C)c1,2,-1,-1,-1,-1
Cc1ccc2c(c1)C(CS(=O)(=O)NCc1ccc(F)cc1)NC2 (stereo not drawn),2,0,x,0,-1
COc1cc(C)ccc1OCC(=O)NC1CCCCCC1,8,0,1,4.3*,-1
CCCCCCCCNS(=O)(=O)/C=C/c1ccccc1CNC(=O)OC(C)(C)C,7,-3,x,0,-1
Cc1ccc(-c2cc(-c3nnc(SCC(=O)Nc4ccccc4-c4ccccc4)n3N)[nH]n2)cc1,0,-2,x,-2,-2
O=c1cc(CN(Cc2ccccc2)Cc2ccccc2)c2c(ccc3ccccc32)o1,1,3,x,1,1.8*
O=C(O)CN1C(=O)/C(=C2\SC(=S)N(C(Cc3ccccc3)C(=O)O)C2=O)c2ccccc21 (stereo not drawn),1,6.4*,0,0,1.2*
O=C(O)/C(=C\c1ccc(Br)cc1)c1ccc(S(=O)(=O)N2CCCCC2)s1,-3,3,1,0,-1
O=C(Nc1ccc(F)cc1)OCc1cn(Cc2ccc(C(F)(F)F)cc2)nn1,-2,-3,x,0,-1
O/N=C/c1cc(Br)cc(Br)c1OCc1ccccc1,-4,-2,-1,0,-2
Fc1ccc(/C=N/Nc2nn[nH]n2)cc1,-3,-1,7.1*,0,-1
O=C(Cn1nnc(-c2ccncc2)n1)Nc1ccc(Cl)cc1,1,-3,x,-1,-1
COc1ccc(S(=O)(=O)Nc2ccc(C)cn2)cc1,0,-1,4.6*,0,-1
SMILES,hgDAF12 agonist,hcDAF-12 act,DAX1 inh-1,DAX1 inh-2,ssDAF-12 act
O=C(CSc1nc2ccccc2[nH]1)c1ccc2c(c1)OCO2,5,-1,6.0*,0,-1
O=C1C2C3C=CC(C4CC34)C2C(=O)N1/N=C/c1c[nH]c2ccccc12 (stereo not drawn),10*,6.0*,1,0,2.2*
CN(C)S(=O)(=O)c1ccc(NC(=O)c2cc3ccccc3o2)cc1,3,0,0,-1,-2
Cc1ccc(F)cc1C(=O)N(Cc1ccccn1)CC1CCCO1 (stereo not drawn),0,2,x,-1,-1
CN(NC1OC(=O)c2ccccc21)c1ncc(Cl)cc1C(F)(F)F (stereo not drawn),0,0,x,-1,-1
Cc1ccc(S(=O)(=O)N2CCN(C(=O)c3cccn3C)CC2)cc1,-3,0,x,0,-2
CC(=O)Nc1cccc(-c2csc(Nc3cc(C)ccn3)n2)c1,11*,0,1,4,-1
